According to PubChem BioAssay:

These compounds were tested on Neuregulin-1 EGF-like domain (assay: binders of neuregulin-1 EGF-like domain, primary screen, biochemical, small-molecule microarray, 635 nm fluorescence (AID 1081;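 further: binding of the protein to compounds printed on small-molecule microarray slides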)). Settings: small-molecule microarray binding, higher = more signal.

Row | SMILES | composite z-score
1 | O=C1N(Cc2ccccc2)c2ccccc2[C@@H]2OC(c3ccc(OCCCO)cc3)=N[C@]12Cc1ccccc1 | 1.19
2 | CCCCCCCCCCC(O)C1C=CC2C(=O)N(C)C(=O)C2N1NC(=O)OC(C)(C)C (stereo unspecified) | 0.465
3 | OCCCC1=CC(c2ccc(CN3CCCC3)cc2)N(Cc2sc3ccccc3c2Cl)CC1 (stereo unspecified) | 1.27
4 | [N-]=[N+]=Nc1ccccc1[C@@H]1OC(c2ccc(OCCCO)cc2)=N[C@]1(Cc1ccccc1)C(=O)NCC(O)CO (stereo partly specified) | 1.06
5 | C=CCC(OC(C)=O)[C@@H]1[C@@H](N(Cc2cc3ccccc3o2)C(=O)c2ccc(-c3ccccc3)cc2)c2cc(OCCCO)ccc2N1C(=O)c1ccc2ccccc2c1 (stereo partly specified) | -0.341
6 | Cc1cc(C)c(C(O)C2C=CC3C(=O)N(c4ccccc4)C(=O)C3N2Nc2ccc(C(C)C)cc2)c(C)c1 (stereo unspecified) | 1.25
7 | COc1cc(OC)c(C(O)C2C=CC3C(=O)N(c4ccccc4)C(=O)C3N2Nc2ccccc2)cc1Br (stereo unspecified) | 0.936
8 | CO[C@H]1O[C@H](CO)[C@@H](OC(=O)Nc2ccccc2-c2ccccc2)[C@H](OC(=O)Nc2ccc3c(c2)OCO3)[C@H]1OC(=O)Nc1ccc2c(c1)OCO2 | 1.35
9 | CC1CC/C=C\[C@H]2OC34C=CCN(c5ccc(Cl)cc5)C(=O)[C@H]3N(CCCCCO)C(=O)[C@]4(C)C2C(=O)O1 (stereo partly specified) | 0.429
10 | CC(C)N1C(=O)c2ccccc2[C@@H](C(=O)NC2CC2)[C@@H]1c1ccc(CO)cc1 | 1.3
11 | COCCCNC(=O)[C@@]1(Cc2ccccc2CN=[N+]=[N-])N=C(c2ccc(OCCCO)cc2)O[C@H]1c1ccccc1 | 1.2
12 | COc1ccc([Si](C)(C)[C@@H]2[C@@H](CCO)O[C@]3(C(=O)N(Cc4ccc(N5CCCCC5=O)cc4)c4ccccc43)[C@H]2C)cc1 | 1.15
13 | C=C(/C(=C/C[C@@H](OC(C)=O)c1cccc(OCCO)c1)c1cc(C(=O)OC)ccc1OC)C(C)C | 0.938
14 | C=C(COC)C(=O)CC[C@@H](OC(=O)c1cccnc1)c1ccc(OCCO)cc1 | 1.49
15 | CN(C)c1ccc(C(O)C2C=CC3C(=O)N(c4ccccc4)C(=O)C3N2Nc2ccc([N+](=O)[O-])cc2)cc1 (stereo unspecified) | 1.14
16 | C=C[C@@H](COC(C)=O)N(C(=O)OC(C)(C)C)S(=O)(=O)c1ccc(Br)cc1 | 1.01
17 | CCCC[C@@H](O)C1=C(COc2ccccc2)C[C@H]2C(=O)N(C)C(=O)[C@H]2[C@H]1CO | -0.609
18 | COC(=O)c1ccc([C@H](NC(=O)c2ccco2)[C@]2(C)C[C@H]2C2CCCCC2)cc1 | -0.808
19 | COc1ccc(CN(C2=CC[C@@]3(C(N)=O)C(=O)C(Cl)=C(Cl)C(=O)[C@@]3(C#N)C2)S(=O)(=O)c2ccc(Br)cc2)cc1 | 1.11
20 | COC(=O)c1cn(C[C@@H](Cc2ccccc2)NC(=O)N[C@H](CO)CCc2oc(C(C)=O)c(C(=O)OC)c2C(=O)OC)nn1 | 1.21
21 | CCOC(=O)C[C@H]1[C@H](OC(=O)c2cc3ccccc3oc2=O)[C@@H](NC(=O)c2ccc(-c3ccccc3)cc2)c2cc(OCCCO)ccc2N1C(=O)c1ccccc1 | 1.31
22 | COC(=O)[C@@]1(Cc2ccc(OC)cc2)[C@H]2c3cc(C(=O)N(C)C)n(C[C@H](O)CO)c3C[C@H]2CN1C(=O)c1ccccc1 | 1.2
23 | CC(C)[Si](C#C[Si](C(C)C)(C(C)C)C(C)C)(O[C@H](C)c1cn([C@H](CO)Cc2ccccc2)nn1)C(C)C | 0.432
24 | CCOC(=O)C1=CC[C@@H](c2ccccc2C(F)(F)F)N(S(=O)(=O)c2ccc(C)cc2)[C@H]1c1ccc(C#N)cc1 | 1.25
25 | C[N+](C)(C)CCCC[C@@H]1NC(=O)[C@H]2C[C@@H](C(=O)NCCCCCCN)[C@@H](c3ccc(O)cc3)N2C1=O | 1.09
26 | CC(C)N1CC=CC23O[C@@H]4C=CCOC(=O)[C@@H]4[C@H]2C(=O)N(CCCO)[C@@H]3C1=O (stereo partly specified) | 1.58
